# High-throughput results as filed in PubChem.
# Only some compounds are listed: those with a hit (about 6.1% of all), similar ones and a draw of the others.
# DRD3 antagonist = antagonists of human D3 dopamine receptor. P35462. D3R cells, DiscoveRx beta-arrestin luminescence, antagonist mode; active compounds read low. max response, negative = inhibition, %. 360,000 compounds, 2.5% hits. AID 652054; in the data active = max response below about -50%; inconclusive = no clear call, values can overlap the other calls; also: % is scaled to controls: 0 for no effect and ±100 for the full control effect
# Target sequence (P35462 whole entry, looked up): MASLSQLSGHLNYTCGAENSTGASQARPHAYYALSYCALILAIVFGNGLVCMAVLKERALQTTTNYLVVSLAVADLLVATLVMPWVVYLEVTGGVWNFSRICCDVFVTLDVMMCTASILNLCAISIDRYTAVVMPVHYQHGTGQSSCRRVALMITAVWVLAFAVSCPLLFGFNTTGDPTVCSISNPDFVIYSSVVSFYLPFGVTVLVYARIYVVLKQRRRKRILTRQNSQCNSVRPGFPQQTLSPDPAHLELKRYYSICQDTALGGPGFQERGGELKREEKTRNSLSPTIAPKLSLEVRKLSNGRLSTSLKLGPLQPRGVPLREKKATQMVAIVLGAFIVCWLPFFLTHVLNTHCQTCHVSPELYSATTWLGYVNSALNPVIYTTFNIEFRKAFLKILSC
#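 Cells expressing the human receptor were seeded at 1500 cells/well, incubated overnight at 37 degrees C in 5% CO2, then exposed to library compounds with dopamine controls for 90 minutes at 37 degrees C before luminescent detection.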
# D3 ag = D3 dopamine receptor (human) agonism | P35462 | D3R DiscoveRx beta-arrestin cells, luminescence, 90 min | max activation, % | AID 652048 | 410,000 compounds, 0.58% hits; in the data active = max activation above about 30%; also: 0% is about no effect
#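 Agonist-mode cell screen: cells plated at 1500/well and incubated overnight at 37 °C, then exposed to library compounds for 90 min at 37 °C. Detection reagent was added for 30–60 min at room temperature, and luminescence was read.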
# D1 agonist = human D1 receptor agonism; HEK293 T-REx D1 cells, calcium flux, agonist mode; activation, % at 2 µM; 360,000 compounds, 1% hits; AID 504660; in the data active = activation above about 30%; also: 0% is about no effect
#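 Inducible HEK293 T-REx D1 cells, force-coupled to calcium signalling, were plated at 4000 cells/well with tetracycline and held overnight at 30 C. After no-wash calcium dye loading, compound-evoked calcium rise over 180 s flagged agonists.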
# D1 antag = blocks dopamine activation of the human D1 receptor; P21728; HEK293 TREx D1 cells, calcium flux, dopamine EC80; active compounds read low; activity change, negative = inhibition, % at 10 µM; 360,000 compounds, 3.2% hits; in the data active = activity change below about -30%; also: % is scaled to controls: 0 for no effect and ±100 for the full control effect
#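 Calcium flux readout: force-coupled, inducible Hek293 Trex D1 line, cells induced overnight at 30 C with tetracycline, dye-loaded 30–90 min at RT. Antagonism scored against EC80 dopamine challenge given 180 s after compound.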
# D1 potentiator = human D1 dopamine receptor positive modulation; P21728; HEK293 TREx D1 cells, calcium flux, dopamine EC20 potentiation; potentiation, % at 10 µM; 360,000 compounds, 0.036% hits; AID 504651; in the data active = potentiation above about 30%; also: 0% is about no effect
# Active calls of the source: *; u = inconclusive; x = no result shown.
SMILES,DRD3 antagonist,D3 ag,D1 agonist,D1 antag,D1 potentiator
COc1cc(/C=C2\SC(=S)N(NC(=O)c3cccc(O)c3)C2=O)ccc1O,-22.3,-14.7,110.0*,8.1,-2.4
O=C(CSc1ccc2nnc(-c3ccncc3)n2n1)Nc1ccc2c(c1)OCCO2,-59.3*,-4.1,3.5,-13.3,-5.0
CNC(C)[C@@H]1CC[C@@H](N)[C@@H](O[C@H]2[C@H](O)[C@@H](O[C@H]3OC[C@](C)(O)[C@H](NC)[C@H]3O)[C@H](N)C[C@@H]2N)O1 (some centres not stated),x,3.0,x,x,x
Cc1ccc(CCNC(=O)c2c(C)oc3ncnc(N4CCOCC4)c23)cc1,x,-7.4,3.8,-2.1,4.5
Nc1sc2c(c1C(=O)c1ccccc1)CCCC2,-7.2,3.6,1.4,-65.8*,-1.4
Cc1csc(NC(=O)c2cc3c(s2)-c2ccccc2OC3)n1,23.0,8.5,3.0,-8.7,3.0
CCCCn1nnnc1C(c1cccc2ccccc12)N1CCN(C/C=C/c2ccccc2)CC1 (configuration not stated),-107.4*,-13.3,x,x,x
Cc1ccc(-n2nc(C(C)(C)C)cc2NC(=O)Nc2ccc(OCCN3CCOCC3)c3ccccc23)cc1,x,-15.1,x,x,x
O=C(COc1ccc(/C=N/NC(=O)c2ccncc2)cc1)Nc1cccc([N+](=O)[O-])c1,u,-15.7,0.0,-32.3*,-8.7
COc1ccc(CN2CCN(Cc3ccccc3F)CC2)c(OC)c1,-22.3,-40.2,2.4,-11.4,-12.0
COC(=O)CCC(=O)Nc1sc(C)c(C)c1C(N)=O,-3.6,1.2,-0.5,-40.9*,-6.1
COc1ccc(OC)c(C(c2nnnn2Cc2ccccc2)N2CCC(C(N)=O)CC2)c1 (configuration not stated),0.0,-1.6,2.4,-44.7*,-5.0
O=C1NN(c2ccccc2)C(=O)/C1=C\c1coc2ccc(O)cc2c1=O,-23.8,-2.6,0.6,-69.7*,-6.9
COc1cc2c(-c3ccc4cc[nH]c4c3)c(-c3ccsc3)oc(=O)c2cc1OC,2.2,51.7*,9.7,x,24.0
CC1CCN(CCNC(=O)c2ccc3c(=O)n(Cc4ccc(Cl)cc4)c(=S)[nH]c3c2)CC1,-14.5,-4.1,88.3*,-50.8*,1.4
S=C(Nc1ccccc1)NC1CCN(Cc2ccccc2)CC1,-77.0*,-18.5,12.9,-5.2,-5.6
NC1=NC2(CCCCC2)N=C(Nc2ccc(Br)cc2)N1,-7.0,-9.2,2.2,-37.2*,-11.2
Cc1cccc(NC(=S)N/N=C2/CCCCc3ccccc32)c1,-88.5*,-22.9,1.6,-0.5,-2.8
O=C(NC(NNc1ccc([N+](=O)[O-])cc1)(C(F)(F)F)C(F)(F)F)c1ccc(F)cc1,-3.8,3.5,26.7,-16.5,-11.5
CC1=C(OC(=O)c2ccccc2)C(C)(C)C(c2ccccc2)OC1=O (configuration not stated),-0.8,-8.3,0.7,-38.5*,-6.3
O=C(C(=O)N1CCCc2ccccc21)c1c[nH]c2ccccc12,7.6,3.5,x,x,x
CCOC(=O)C(=CNc1ccc(-c2ccco2)c(Cl)c1)C(=O)OCC,109.9,37.8*,4.1,4.4,5.2
O=C(NCCN1CCC(n2c(=O)[nH]c3ccccc32)CC1)c1ccc(F)cc1F,-108.9*,-14.1,x,x,x
O=C(CN1CCCCC1)Nc1cccc(Br)c1,-63.2*,-15.8,2.5,-4.4,-9.7
Cc1ccc(C)c(Cn2c(=O)n(CCCCCC(=O)NCc3ccc4c(c3)OCO4)c(=O)c3sccc32)c1,x,-1.4,7.6,1.0,1.3
SMILES,DRD3 antagonist,D3 ag,D1 agonist,D1 antag,D1 potentiator
CCOc1ccc(C(=O)CN2CCN(S(=O)(=O)c3ccc(Cl)cc3)CC2)cc1,-56.6*,-7.7,0.4,-13.5,6.5
Cc1ccc(NC(=O)N(Cc2ccco2)Cc2cc3cc(C)cc(C)c3nc2Cl)cc1,x,x,5.3,-3.7,-5.3
COc1ccc(CC(=O)N2CCN=C2SC)cc1,27.6,6.4,2.9,-79.0*,x
CC(C)Cn1c(=O)c2ccccc2n2c(CCC(=O)NCc3ccccc3Cl)nnc12,x,7.4,-1.0,-0.3,-5.2
COc1ccc(CNC(=O)c2cccn2-c2nnc(N3CCCC3)s2)c(OC)c1,x,10.9,2.0,0.8,-2.6
Cc1ccc(C2c3[nH]c4ccccc4c3CCN2C(=O)Nc2ccc(C)c(C)c2)cc1 (configuration not stated),x,-12.4,-0.1,-19.2,0.5
Cc1ccc(C2C3=C(CC(C)(C)CC3=O)Nc3onc(C)c32)cc1 (configuration not stated),u,7.2,0.7,4.9,-3.4
